# Results reported in publication PMC4242493, “Sequence specificity incompletely defines the genome-wide occupancy of Myc”.
# Whole data set: some 33,000 sequences, median “normalized occupancy” near 0.075, cut for the highest 2% near 0.095. This is one part of a sample in which the highest values are shown more often than they occur.
# Target: MaxL homodimer (Homo sapiens, UniProt P61244 1-160)
# Assay: universal protein-binding microarray (PBM); PBS-based mixture, 10 nM His-tagged protein dimer, 2% milk, 200 ng/uL BSA, 50 ng/uL salmon testes DNA, 0.02% TX-100; detection with Alexa 488 anti-His antibody;; high values mean tight binding
# Conditions: protein: recombinant; tags: C-terminal His-tag (pET21a); chain copies: 2; dsDNA, one strand shown
# Outline: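 Arrays of the 'all 10-mer' universal design (Agilent 4 x 44 K) were exposed to 10 nM His-tagged protein dimer, stained with 10 ng/μL fluorophore-conjugated anti-His antibody and read on a GenePix 4400A to give a fluorescence intensity for each 8-mer. Binding occupancy is each intensity divided by the highest-ranked intensity.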
# Sequence of MaxL homodimer (P61244 whole entry): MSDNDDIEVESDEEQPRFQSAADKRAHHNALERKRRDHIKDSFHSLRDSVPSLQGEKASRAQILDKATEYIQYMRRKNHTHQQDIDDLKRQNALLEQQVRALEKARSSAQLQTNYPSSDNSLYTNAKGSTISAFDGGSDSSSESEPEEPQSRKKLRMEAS
row,Sequence,binding signal [normalized occupancy]
1,GGTCAGGA,0.0732
2,ACACCAAG,0.0798
3,ATGGTAGG,0.0818
4,CAGCCGCA,0.0718
5,CGAATTCC,0.0757
6,ACAACATG,0.0952
7,CCACATTA,0.093
8,ATGCGTGC,0.0969
9,CATGCCGC,0.105
10,ACACGGCC,0.0719
11,ACCACGAG,0.115
12,AGCATATA,0.0807
13,ATGCCCAG,0.0765
14,AATCACGT,0.099
15,ACCCCATC,0.0823
16,ACCTGCGT,0.0757
17,AATCATCC,0.083
18,AAGCATAA,0.0767
19,ATCATGCC,0.0958
20,AAGTGCAT,0.085
21,CTACTTGA,0.0752
22,CGTATGAG,0.0785
23,CCGCTAAG,0.0719
24,CCACGCTA,0.0973
25,AGTGACCA,0.0753

row,Sequence,binding signal [normalized occupancy]
1,CCCACGCA,0.0903
2,ACGCGTGA,0.114
3,AGGCGTGA,0.0829
4,CCCGTGGA,0.0823
5,ACATCGTC,0.0753
6,AAGTGATC,0.0794
7,GATGCTGA,0.0746
8,AGCATGGA,0.1
9,AACGCAAG,0.073
10,CATCCCCG,0.0773
11,GAAGTGAC,0.0733
12,CCCTCCTC,0.0734
13,ATCGCATA,0.082
14,AAACACGC,0.0929
15,CAAGGGAA,0.0781
16,ATGCCCGG,0.0744
17,CACATCTG,0.0871
18,AACACGGA,0.0756
19,GCGATTCC,0.0814
20,ACGTGTCT,0.0997
21,GACGACGA,0.0747
22,ATGCACGG,0.0875
23,AATGAGGC,0.0776
24,AACCACTA,0.0774
25,GACGCGAC,0.0735

row,Sequence,binding signal [normalized occupancy]
1,ATACGCAT,0.0968
2,CACGAGGG,0.134
3,ACCGGTTA,0.0751
4,AGCGTGAT,0.1
5,CATGCCCG,0.0842
6,ATGTGAAA,0.0872
7,ACGCCATC,0.0794
8,TAACTGCA,0.0726
9,AAGCATGA,0.101
10,CTACAGAG,0.0735
11,AACATGTC,0.087
12,GCATGATA,0.0994
13,ACGTGTCA,0.0923
14,GTCCACAA,0.0768
15,TCACTGCA,0.075
16,CTGTCGTA,0.0747
17,ATACACGG,0.0846
18,CATGTGGC,0.165
19,AGCGTTAC,0.0823
20,TACGCTGA,0.0736
21,CACGGCAC,0.078
22,AACATCTG,0.0767
23,ACCGATAC,0.075
24,CACGCGGC,0.151
25,GCGTGAGA,0.0965

row,Sequence,binding signal [normalized occupancy]
1,GATGTTAC,0.0818
2,CCCACGCG,0.148
3,AACACATG,0.138
4,GATATGCA,0.0792
5,ATGATAAA,0.0793
6,ACGCGTGC,0.13
7,AAACGTCG,0.0737
8,ATTGGGGC,0.0771
9,TAGAACAA,0.0771
10,GCATGCAA,0.0988
11,CTTAGGCA,0.0777
12,ATATGCTC,0.0928
13,CGCGCACG,0.0959
14,GATGCTCA,0.0734
15,CCGCGTGA,0.142
16,ACTGTAAT,0.0778
17,GATGCGAC,0.0759
18,ATTCGAGG,0.0723
19,AATGCTAC,0.0772
20,CACCGTGC,0.0868
21,ACGTGGTG,0.1
22,CCTGCTAC,0.0758
23,AACACAGC,0.0787
24,ACTAGTTA,0.0749
25,AAAGCGTT,0.0746

row,Sequence,binding signal [normalized occupancy]
1,CGACGCGA,0.0735
2,AGCATACA,0.087
3,ACATTGAA,0.0824
4,ATGTGTCA,0.101
5,GGTGCAAA,0.0755
6,CAGGCTGA,0.0746
7,TAGCGTGA,0.0905
8,CGACAGCA,0.0797
9,AAACATTA,0.0779
10,GACAGACC,0.0741
11,AGTGCTAG,0.0731
12,CACAGCAA,0.0762
13,CCGCATCA,0.0853
14,GCCACGCC,0.0925
15,ATGTACGA,0.0873
16,AATAGAGC,0.0803
17,GAATGCAC,0.0772
18,ACTGCCCC,0.0751
19,CACGCCTG,0.0966
20,AGTCACAA,0.0805
21,TCGCACGA,0.0806
22,GCACCAGC,0.0755
23,TAAGGACA,0.075
24,GAATGTAC,0.0769
25,ACATGCTG,0.124

row,Sequence,binding signal [normalized occupancy]
1,ACTACTAT,0.0796
2,ACTAGTCA,0.0755
3,AGCATCCT,0.0767
4,AACAGCAC,0.0765
5,AACCTCTA,0.0738
6,AGGCTCAT,0.0751
7,ATGGAAGC,0.0783
8,AATACACG,0.0912
9,ACTCGTCA,0.0793
10,ATGGCATA,0.085
11,GATGTACA,0.0827
12,AGGCGTGC,0.0963
13,AAACGTGT,0.1
14,AATCTTCA,0.072
15,AATCACCT,0.0853
16,GGCGGTGA,0.0725
17,GTTCTCTA,0.0731
18,CCATGGTA,0.0851
19,AGTCACAT,0.101
20,GGCCAACC,0.0741
21,AGTCACGG,0.0774
22,ACGTGCAG,0.101
23,ACCACGTG,0.773
24,GACGCATA,0.0777
25,ACGACGAG,0.0759

row,Sequence,binding signal [normalized occupancy]
1,ACATGCTA,0.106
2,GTTAGACA,0.0808
3,CGCGCGCG,0.0873
4,AGTGTATC,0.0882
5,GACATTAC,0.0843
6,GGAGAGAC,0.0742
7,GAACATGA,0.0904
8,CCCACGCC,0.099
9,CGTCACGA,0.0766
10,CAACACGA,0.0817
11,GATGTGGC,0.0839
12,CACGCTGA,0.115
13,AAACGCGG,0.0761
14,GATCTTGC,0.0794
15,ATCGTGAC,0.0839
16,AGCGTGGC,0.108
17,CATCCACG,0.108
18,AATGAGGA,0.0838
19,AAGAGCAG,0.0746
20,CACGTTAC,0.115
21,TCGTGCCA,0.0874
22,TCAGGCAA,0.0718
